# D2 antagonist = D2 dopamine receptor (human) antagonism; HEK293 TREx D2 cells, calcium flux, dopamine EC80; 340,000 compounds, 2% hits; P14416; inhibition, % at 10 µM; in the data active means inhibition above about 30%; inactive means below that, where a call was filed; further: 0% is about no effect
# Target sequence (P14416 whole entry, looked up): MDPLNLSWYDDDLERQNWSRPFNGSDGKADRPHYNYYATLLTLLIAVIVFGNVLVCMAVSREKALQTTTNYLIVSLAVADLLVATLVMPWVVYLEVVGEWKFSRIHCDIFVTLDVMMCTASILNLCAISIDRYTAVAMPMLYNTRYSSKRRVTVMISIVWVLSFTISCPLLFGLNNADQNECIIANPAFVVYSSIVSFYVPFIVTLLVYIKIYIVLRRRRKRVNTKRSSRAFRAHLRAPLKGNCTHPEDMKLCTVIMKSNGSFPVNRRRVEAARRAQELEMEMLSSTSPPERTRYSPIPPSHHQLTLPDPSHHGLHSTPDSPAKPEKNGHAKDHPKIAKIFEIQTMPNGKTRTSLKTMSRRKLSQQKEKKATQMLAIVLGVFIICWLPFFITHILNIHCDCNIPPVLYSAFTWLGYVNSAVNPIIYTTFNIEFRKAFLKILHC
#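 Dopamine at EC80 is the agonist stimulus; test compounds precede it by 180 s. Calcium flux read kinetically in a force-coupled, inducible HEK293 T-REx D2 cell line.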
# D2 ag-1 = human D2 receptor agonism in beta-arrestin assay; DiscoveRx PathHunter D2 beta-arrestin, luminescence, 90 min; 100% = 57 uM dopamine signal; P14416; 360,000 compounds, 0.084% hits; activation, % (test concentration not listed); AID 624465; in the data active means activation above about 40%; inconclusive means between about 15% and that limit
#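 Agonist mode: compounds alone added to overnight-plated D2 PathHunter cells for 90 min at 37 C, with 57 uM final dopamine (EC100) defining full response. Beta-arrestin recruitment detected by chemiluminescent reagent, read after 1 h at ambient temperature.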
# D2 PAM-1 = human D2 receptor positive allosteric modulation | P14416 | DiscoveRx D2 beta-arrestin cells, luminescence, 90 min; 100% = 57 uM dopamine signal | potentiation, % (concentration not given with the values) | 360,000 compounds, 0.23% hits | AID 624464; in the data active means potentiation above about 50%; inconclusive means mostly about 30% to 49%
#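 PathHunter beta-arrestin assay in DiscoveRx D2 cells. Compounds were added with an EC20 of dopamine (50 nM final) for 90 min at 37 deg C. Luminescence was read 1 h after detection reagent, with 57 uM dopamine as the EC100 control.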
# D2 PAM-2 = D2 dopamine receptor (human) potentiation | HEK293 T-REx D2, calcium flux, EC20 dopamine potentiation | potentiation, % at 10 µM | 340,000 compounds, 0.34% hits | AID 485347;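 active means potentiation over 3 SD above the plate norm, cut at about 30% in these data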; further: 0% is about no effect
#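 Potentiation of an EC20 dopamine calcium response measured kinetically over 180 s, after a preceding 180 s compound-only read flagging agonists. Cells: inducible Hek293 Trex D2 line, 4000/well, cultured overnight at 30 C before dye loading.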
# D2 ag-2 = D2 dopamine receptor (human) agonism; 340,000 compounds, 0.53% hits; activation, % at 2 µM; P14416; HEK293 T-REx D2 cells, calcium flux agonist mode;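 active means activation over 3 SD above normal in the single-dose calcium agonist read, cut at about 30% in these data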; further: 0% is about no effect
#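 Tetracycline-induced HEK293 T-REx cells with force-coupled D2 receptor, plated overnight at 30 C, loaded with no-wash calcium dye. After a 10 s baseline, compound was pin-added and calcium flux read kinetically for 180 s; calcium rises flagged agonists.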
# * hit, by the source's call; u = inconclusive; x = no result shown. Hits are enriched below; roughly 2.4% of the tested compounds scored in any of these assays.
SMILES,D2 antagonist,D2 ag-1,D2 PAM-1,D2 PAM-2,D2 ag-2
CCCCCCNC(=O)N[C@H](Cc1ccc(O)cc1)C(=O)NCCC[C@H]1CN2C(=NC[C@H]2CCC)N1CC1CCC1,34*,x,x,7,1
CC=C(CC)C1(CC)C(=O)NC(=S)NC1=O,x,8,-2,x,x
CN(C)P1(N(C)C)=Nc2c(c(N)nn2C)C(c2ccccc2)=N1,31*,1,1,-4,-2
CSc1ncc(C(=O)Nc2ccc(Cl)cc2C(=O)c2ccccc2)c(C)n1,x,x,x,-1,-1
O=c1c2ccccc2nc(/C=C/c2ccc(F)cc2)n1-c1ccccn1,-17,-4,-4,7,0
CCC(=O)N1CC(=O)Nc2ccc(C)cc2C1c1ccc(F)cc1 (stereo unspecified),x,x,x,13,-1
Fc1ccc(C(OCCN2CCCC2)c2ccc(F)cc2)cc1,13,-5,-41,-23,1
CNC(=O)Oc1ccc2c(c1)C(=O)c1ccccc1CO2,x,-3,-17,x,x
Cc1ccc(S(=O)(=O)N(c2cc(Cl)c(O)c(Cl)c2)P(=O)(OC(C)C)OC(C)C)cc1,5,3,-8,31*,0
CCOC(=O)c1ccccc1C(=O)OCC,x,2,-8,x,x
Cc1cc(O)c(CN2CC=C(c3ccccc3)CC2)cc1C(C)C,75*,-3,-16,-26,1
CC1=CC(=O)C2=C(C)CC(O)C3C(C)C(=O)OC3C12 (stereo unspecified),35*,2,3,3,0
COC(=O)C1=C(c2ccc(OC(F)(F)F)cc2)C[C@@H]2CC[C@H]1N2C(=O)NCC1CC1,-4,-2,-15,-12,-1
O=C1N(c2nncs2)CCN1[N+](=O)[O-],-4,4,69*,12,0
O=C1NC(=O)N(c2ccccc2F)C(=O)/C1=C/c1ccc(Sc2nc3ccccc3[nH]2)o1,44*,-5,-6,10,19
COc1cccc(CN2CC=C(c3ccc(F)cc3)CC2)c1,72*,1,-12,-23,3
CN1CCN(c2cc([N+](=O)[O-])ccc2Cl)CC1,69*,-4,-9,-33,1
c1ccc(CCCN2CCN(CCOC(c3ccccc3)c3ccccc3)CC2)cc1,x,3,-26,x,x
O=C(Cc1ccccc1)N1CCN(Cc2ccc([N+](=O)[O-])cc2)CC1,1,-3,-5,-2,0
COC1CCC(OC2CC(C3(C)CCC4(CC(O)C(C)C(C(C)/C=C(\C)C(=O)C(C)CC(C)C(=O)O)O4)O3)OC3(OC(C4OC(O)(CO)C(C)CC4C)CC3C)C2C)OC1C (stereo unspecified),x,14,u,x,x
CC(=O)OC1=CC[C@H]2[C@@H]3CC[C@H]4C[C@H](OC(C)=O)[C@@H](OC(C)=O)C[C@]4(C)[C@H]3CC[C@]12C,-5,-7,-1,-2,1
Brc1cc2c(cc1CN1CCN(c3ccccc3)CC1)OCCO2,-1,-4,1,-23,13
Cc1ccc(C2SCC(=O)Nc3c2c(=O)[nH]n3C2CCOC(C)(C)C2)cc1 (stereo unspecified),37*,-3,-21,3,-1
CCCC12CN3CC(C)(CN(C1)C3c1c(C)[nH]c(=O)[nH]c1=O)C2=O (stereo unspecified),x,x,x,5,-1
COc1cc2occc2c2oc(=O)ccc12,33*,0,-23,-1,-1
SMILES,D2 antagonist,D2 ag-1,D2 PAM-1,D2 PAM-2,D2 ag-2
O=C(/C=C/c1ccccc1)N1Cc2ccccc2-n2nncc2C1,x,-8,-2,x,x
CCOC(=O)C1(CCc2ccccc2)CCN(Cc2cccc3c2OCO3)CC1,47*,0,-8,-23,0
Oc1ccc(C[C@H]2NCCc3cc(O)c(O)cc32)cc1O,85*,7,-22,-37,5
CC1N=C(c2ccccc2Cl)c2cc(Br)ccc2NC1=O (stereo unspecified),11,6,-3,-1,0
COCCCn1c(N)c(C(=O)OC(C)COC)c2nc3ccccc3nc21 (stereo unspecified),43*,-4,-11,-2,-1
O=Cc1c(C(=O)O)n(Cc2ccc(Cl)cc2)c2ccccc12,5,-1,-11,-7,31*
CCOC(=O)c1c(N)n(CCCOC(=O)c2ccco2)c2nc3ccccc3nc12,14,u,86*,9,2
Fc1ccc(CNCCc2ccc3c(c2)OCO3)cc1,-14,1,-32,-2,0
CC(=O)N1CCC2(CC1)CC(=O)c1cc(OCC(=O)N3CCN(C)CC3)ccc1O2,-4,-1,-5,-3,0
COc1ccc(F)cc1C(=O)C1CCCN(Cc2cnc(C)s2)C1 (stereo unspecified),17,-2,-5,-18,1
COc1cccc(C(c2nnnn2-c2ccc3c(c2)OCCO3)N2CCC(n3c(=O)[nH]c4ccccc43)CC2)c1OC (stereo unspecified),x,4,u,x,x
C[C@@H]1CN([C@H](C)CO)C(=O)CCCn2cc(nn2)CO[C@H]1CN(C)C(=O)Oc1cccc2ccccc12,x,-5,9,x,x
Fc1ccc(C(OCCN2CCCC2)c2ccc(Br)cc2)cc1 (stereo unspecified),47*,0,-16,-23,4
COc1cc(OC)c(OC)cc1CN1CCN(C(=O)COc2ccc3ccccc3c2)CC1,-13,-6,-10,-5,0
CC(C)c1ccc(NC(=O)CN2C(=O)CN=C(c3ccccc3)c3ccccc32)cc1,x,x,x,2,0
CCOC(=O)[C@@]12C(=O)C(=O)N[C@]1(c1ccccc1)C1OCCCC12 (stereo partly specified),9,-1,-3,-5,2
Cc1sc2ncn(CC(=O)N3CCC4(CC3)OCCO4)c(=O)c2c1C,10,-2,1,30*,0
Cc1ccc2c(c1)C1CN(C)CCC1N2S(=O)(=O)c1ccccc1 (stereo unspecified),44*,-1,-22,-15,-1
O=C(c1ccc2c(c1)N(Cc1c(F)cccc1Cl)C(=O)c1ccccc1S2)N1CCC2(CC1)OCCO2,x,x,x,-1,0
CCOc1ccc(NC(=O)c2c(O)[nH]c(=O)[nH]c2=O)cc1,x,2,11,x,x
CN1CCN(c2ccccc2N)CC1,-12,0,-14,-6,1
O=C(Nc1ccccc1C(F)(F)F)c1cccn(Cc2ccccc2)c1=O,x,x,x,6,1
CN1[C@@H]2CCC[C@H]1CC(=O)C2,x,-5,-6,x,x
O=c1[nH]c2ccccc2n1C1CCN(C(c2cc3ccccc3o2)c2nnnn2Cc2ccccc2)CC1 (stereo unspecified),x,2,58*,x,x
CCOC(=O)C1CCCCC12C(C#N)=C(N)Oc1n[nH]c(C)c12 (stereo unspecified),30*,-4,-9,-2,1
OC(CCNCCc1c[nH]c2ccccc12)C(F)(F)Cl (stereo unspecified),53*,-4,3,-43,14
O=C1Nc2ccccc2Sc2ccccc21,2,-3,-1,-1,0
COC(=O)C(O)(c1ccc(NC(=S)NC(=O)c2ccc(Cl)cc2Cl)cc1)C(F)(F)F (stereo unspecified),0,-6,-32,32*,11
